# Measured values published in PubChem BioAssay (Tox21).
# Results filed as inconclusive are left out. Where a call stands in place of a potency, no number is given. Unmarked numbers belong to inactive results. Calls of active or inactive are those of the source. Unless noted, the call rests on the fitted dose curve; in most records, active means well fitted curve in the direction sought with a large enough effect in the repeat runs; inconclusive means weak or mixed curves; inactive means no such curve, though single readings can be large; an effect the other way counts as inactive or inconclusive.
# How the values were obtained:
# [1] = qHTS assay to identify aromatase inhibitors - cell viability counter screen (AID 743084); settings: MCF-7 aro ERE viability, CellTiter-Fluor, 24 h; series mostly up to 70.3 µM;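 further: cells stimulated with testosterone during compound exposure; nearly all actives have a fitted effect of over 55% in size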
# [2] = target: Aryl hydrocarbon receptor (Homo sapiens) (UniProt P35869); experiment: qHTS assay to identify small molecule that activate the aryl hydrocarbon receptor (AhR) signaling pathway (AID 743085); settings: HepG2 AhR-luc (HG2L7.5c1), luciferase, 24 h; series mostly up to 70.3 µM; further: nearly all actives have a fitted effect of over 15% in size; further: potency means the concentration at half of the fitted maximal effect;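 on activation: HG2L7.5c1 human HepG2 liver cells with stably integrated DRE-driven firefly reporter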
# Outline: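 AhR agonist activity is inferred from enhanced light output of a DRE-controlled firefly luciferase reporter in HepG2 cells, measured with ONE-Glo following 24 h treatment at 37C.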
# [3] = qHTS assay to identify small molecule that activate the aryl hydrocarbon receptor (AhR) signaling pathway - cell viability counter screen (AID 743086); settings: HepG2-AhR-luc viability, CellTiter-Fluor, 24 h; series mostly up to 70.3 µM;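 further: HepG2 liver cells carrying the AhR DRE luciferase reporter; nearly all actives have a fitted effect of over 45% in size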
# Outline: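 HepG2-AhR-luc (HG2L7.5c1) cells, 4000/well, were preincubated 5 h at 37C, exposed to compound in qHTS format for 24 hr at 37C, then given CellTiter-Fluor for 30 min; viability was read as fluorescence in the reporter wells.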
# [4] = target: Peroxisome proliferator-activated receptor gamma (Homo sapiens) (UniProt P37231); experiment: qHTS assay to identify small molecule agonists of the peroxisome proliferator-activated receptor gamma (PPARg) signaling pathway (AID 743094; active means well fitted activation curve with a large enough effect in the signal ratio in the repeat runs, not every such curve was filed as active; the % refers to the signal ratio); settings: HEK293H PPARg-UAS-bla, beta-lactamase FRET ratio, 17 h; series mostly up to 57 µM
# Outline: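 Compounds dissolved in DMSO were added to PPARg UAS-bla HEK293H cells for 17 h at 37C, and reporter expression was quantified by fluorescence intensity after 1 h with LiveBLAzer B/G FRET substrate.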
# [5] = target: Peroxisome proliferator-activated receptor gamma (Homo sapiens) (UniProt P37231); experiment: qHTS assay to identify small molecule antagonists of the peroxisome proliferator-activated receptor gamma (PPARg) signaling pathway (AID 743191; calls by dose curve; further: nearly all actives have a fitted effect of over 30% in size); settings: HEK293H PPARg-UAS-bla, beta-lactamase ratio, antagonist, 17 h; series mostly up to 62.6 µM
# Outline: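 GeneBLAzer PPARg UAS-bla HEK293H cells carrying a UAS-driven beta-lactamase reporter were plated at 3000 cells/well, preincubated 5 h at 37C, then given compound for 17 h at 37C; LiveBLAzer B/G FRET substrate was read after 1 h at room temperature.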
# [6] = qHTS assay to identify small molecule antagonists of the peroxisome proliferator-activated receptor gamma (PPARg) signaling pathway - cell viability counter screen (AID 743194); settings: PPARg-bla HEK293H viability, CellTiter-Glo luminescence, 17 h, co-treated with 50 nM rosiglitazone; series mostly up to 62.6 µM; further: nearly all actives have a fitted effect of over 55% in size
# Outline: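 PPARg-UAS-bla HEK293H cells were plated, rested 5 h at 37 C, then treated with compounds plus rosiglitazone (50 nM final) for 17 h at 37 C; viability was then read by CellTiter-Glo luminescence after 30 min at room temperature.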
# [7] = qHTS assay for small molecule agonists of the antioxidant response element (ARE) signaling pathway (AID 743202; active means well fitted activation curve with a large enough effect in the signal ratio in the repeat runs, not every such curve was filed as active; the % refers to the signal ratio); settings: HepG2 ARE-bla reporter, beta-lactamase FRET, 16 h; series mostly up to 73.3 µM
# Outline: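 Compounds delivered in DMSO to ARE-bla HepG2 cells (2,000 cells/well, pre-incubated 5 h) and left 16 h at 37 C. LiveBLAzer B/G FRET substrate then added for 2 h at RT before fluorescence reading.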
# [8] = qHTS assay for small molecule agonists of the antioxidant response element (ARE) signaling pathway - cell viability counter screen (AID 743203; calls by dose curve; further: nearly all actives have a fitted effect of over 55% in size); settings: ARE-bla HepG2 viability, CellTiter-Glo luminescence, 16 h; series mostly up to 73.3 µM
# Outline: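 Following 16 hrs of compound treatment at 37C, HepG2 cells with an ARE-controlled beta-lactamase gene were lysed with CellTiter-Glo. Luminescence was read after 30 min at room temperature.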
# [9] = qHTS assay for small molecule activators of the heat shock response signaling pathway - cell viability counter screen (AID 743209); settings: HSE-bla HeLa viability, CellTiter-Glo luminescence, 5 h; series mostly up to 62.6 µM; further: nearly all actives have a fitted effect of over 50% in size
# Outline: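 Readout: CellTiter-Glo luminescence, 30 min at room temperature. System: HSE-bla HeLa cells, 1500/well, plated overnight. Treatment: compounds in DMSO, 5 h at 37 C.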
# [10] = qHTS assay for small molecule activators of the heat shock response signaling pathway (AID 743210; active means well fitted activation curve with a large enough effect in the signal ratio in the repeat runs, with a control signal flat, not every such curve was filed as active; the % refers to the signal ratio;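 further: HeLa cells with beta-lactamase reporter driven by heat shock elements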); settings: HeLa HSE-bla reporter, beta-lactamase ratio, 5 h; series mostly up to 62.6 µM
# Outline: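 Reporter gene assay: HeLa cells stably bearing an HSE-bla construct, compound treatment 5 h at 37 C, LiveBLAzer substrate 2.5 h at RT, fluorescence intensity.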
# [11] = qHTS assay to identify small molecule agonists of the peroxisome proliferator-activated receptor delta (PPARd) signaling pathway - cell viability counter screen (AID 743211); settings: PPARd-bla HEK293H viability, CellTiter-Glo luminescence, 17 h; series mostly up to 62.6 µM; further: nearly all actives have a fitted effect of over 55% in size
# Outline: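 qHTS cell viability: PPARd-bla HEK293H; 17 h cpd, 37C; CellTiter-Glo, luminescence at 30 min RT.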
# [12] = qHTS assay to identify small molecule antagonists of the peroxisome proliferator-activated receptor delta (PPARd) signaling pathway - cell viability counter screen (AID 743213); settings: PPARd-bla HEK293H viability, CellTiter-Glo luminescence, 17 h; series mostly up to 62 µM; further: nearly all actives have a fitted effect of over 50% in size
# Outline: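 Luminescence from CellTiter-Glo, added after the bla read and incubated 30 min at room temperature, gives viability of HEK293H PPARd-bla cells exposed to compounds for 17 h at 37 C with 300 nM L165041.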
# [13] = target: Bile acid receptor (Homo sapiens) (UniProt Q96RI1); experiment: qHTS assay to identify small molecule antagonists of the farnesoid-X-receptor (FXR) signaling pathway (AID 743217; active means well fitted inhibition curve with a large enough effect in the signal ratio in the repeat runs, not every such curve was filed as active; the % refers to the signal ratio); settings: HEK293T FXR-UAS-bla, beta-lactamase ratio, CDCA-stimulated, 16 h; series mostly up to 62.6 µM
# Outline: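 GeneBLAzer FXR-UAS-bla HEK 293T, CDCA-stimulated (50 uM final). Compound treatment 16 h, 37 °C. Detection: beta-lactamase cleavage of B/G FRET substrate, fluorescence.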
# [14] = qHTS assay to identify small molecule antagonists of the farnesoid-X-receptor (FXR) signaling pathway - cell viability counter screen (AID 743221; active means well fitted cell-killing curve with a large enough effect in the repeat runs, not every such curve was filed as active; further: nearly all actives have a fitted effect of over 50% in size); settings: FXR-bla HEK293T viability, CellTiter-Glo luminescence, 16 h; series mostly up to 62.6 µM
# Outline: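 After a 5 h settling period, FXR-bla HEK 293T cells receive compound and chenodeoxycholic acid (50 uM final) and incubate 16 h at 37 C; CellTiter-Glo luminescence, read after 30 min at room temperature, reports cell viability.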
# [15] = target: Vitamin D3 receptor (Homo sapiens) (UniProt P11473); experiment: qHTS assay to identify small molecule agonists of the vitamin D receptor (VDR) signaling pathway (AID 743222; calls by dose curve); settings: HEK293T VDR-UAS-bla, beta-lactamase FRET ratio, 16 h; series mostly up to 63.5 µM
# Outline: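 In VDR-bla cells, compound-induced beta-lactamase expression is quantified by FRET substrate fluorescence. Treatment lasts 16 h at 37C; substrate develops 2 h at room temperature.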
# [16] = target: Vitamin D3 receptor (Homo sapiens) (UniProt P11473); experiment: qHTS assay to identify small molecule antagonists of the vitamin D receptor (VDR) signaling pathway (AID 743223; active means well fitted inhibition curve with a large enough effect in the signal ratio in the repeat runs, not every such curve was filed as active; the % refers to the signal ratio); settings: VDR-UAS-bla HEK293T, beta-lactamase FRET ratio, 16 h; series mostly up to 61 µM
# Outline: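 Reporter line VDR-bla; stimulus 1alpha,25-(OH)2 vitamin D3, 3 nM final; compound co-addition, 16 h 37C/5% CO2; LiveBLAzer B/G substrate 2 h RT; fluorescence intensity.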
# [17] = target: Peroxisome proliferator-activated receptor delta (Homo sapiens) (UniProt Q03181); experiment: qHTS assay to identify small molecule agonists of the peroxisome proliferator-activated receptor delta (PPARd) signaling pathway (AID 743212; calls by dose curve); settings: HEK293H PPARd-UAS-bla, beta-lactamase FRET ratio, 17 h; series mostly up to 62.6 µM
# Outline: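 A PPARd-bla HEK293H line with beta-lactamase under an Upstream Activator Sequence is treated with compounds at 37 C. Substrate loading for 2 h at room temperature precedes the fluorescence measurement.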
# [18] = target: Peroxisome proliferator-activated receptor delta (Homo sapiens) (UniProt Q03181); experiment: qHTS assay to identify small molecule antagonists of the peroxisome proliferator-activated receptor delta (PPARd) signaling pathway (AID 743215; active means well fitted inhibition curve with a large enough effect in the signal ratio in the repeat runs, not every such curve was filed as active; the % refers to the signal ratio;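 further: cells stimulated with agonist L165041 at 300 nM final during compound exposure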); settings: HEK293H PPARd-UAS-bla, beta-lactamase FRET ratio, antagonist, 17 h; series mostly up to 62 µM
# Outline: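 HEK293H UAS-bla, PPARd; agonist L165041 300 nM final with cpd in DMSO; 37 C 17 h; FRET substrate, RT 2 h; fluorescence intensity.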
# [19] = qHTS assay to identify small molecule agonists of the farnesoid-X-receptor (FXR) signaling pathway - cell viability counter screen (AID 743218); settings: FXR-bla HEK293T viability, CellTiter-Glo luminescence, 16 h; series mostly up to 62.6 µM; further: nearly all actives have a fitted effect of over 45% in size
# Outline: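 Parallel cytotoxicity test: compound-treated (16 h, 37 C) HEK 293T FXR-bla reporter cells were lysed with CellTiter-Glo and luminescence recorded.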
# [20] = target: Bile acid receptor (Homo sapiens) (UniProt Q96RI1); experiment: qHTS assay to identify small molecule agonists of the farnesoid-X-receptor (FXR) signaling pathway (AID 743220; active means well fitted activation curve with a large enough effect in the signal ratio in the repeat runs, not every such curve was filed as active; the % refers to the signal ratio); settings: HEK293T FXR-UAS-bla, beta-lactamase FRET ratio, 16 h; series mostly up to 62.6 µM
# Outline: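 Beta-lactamase reporter under UAS control in GeneBLAzer FXR HEK 293T cells (5000/well) measured with LiveBLAzer FRET substrate after 2 h at room temperature. Compound exposure lasted 16 h at 37C.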
# Sequence of Aryl hydrocarbon receptor (Homo sapiens) (P35869 whole entry, looked up): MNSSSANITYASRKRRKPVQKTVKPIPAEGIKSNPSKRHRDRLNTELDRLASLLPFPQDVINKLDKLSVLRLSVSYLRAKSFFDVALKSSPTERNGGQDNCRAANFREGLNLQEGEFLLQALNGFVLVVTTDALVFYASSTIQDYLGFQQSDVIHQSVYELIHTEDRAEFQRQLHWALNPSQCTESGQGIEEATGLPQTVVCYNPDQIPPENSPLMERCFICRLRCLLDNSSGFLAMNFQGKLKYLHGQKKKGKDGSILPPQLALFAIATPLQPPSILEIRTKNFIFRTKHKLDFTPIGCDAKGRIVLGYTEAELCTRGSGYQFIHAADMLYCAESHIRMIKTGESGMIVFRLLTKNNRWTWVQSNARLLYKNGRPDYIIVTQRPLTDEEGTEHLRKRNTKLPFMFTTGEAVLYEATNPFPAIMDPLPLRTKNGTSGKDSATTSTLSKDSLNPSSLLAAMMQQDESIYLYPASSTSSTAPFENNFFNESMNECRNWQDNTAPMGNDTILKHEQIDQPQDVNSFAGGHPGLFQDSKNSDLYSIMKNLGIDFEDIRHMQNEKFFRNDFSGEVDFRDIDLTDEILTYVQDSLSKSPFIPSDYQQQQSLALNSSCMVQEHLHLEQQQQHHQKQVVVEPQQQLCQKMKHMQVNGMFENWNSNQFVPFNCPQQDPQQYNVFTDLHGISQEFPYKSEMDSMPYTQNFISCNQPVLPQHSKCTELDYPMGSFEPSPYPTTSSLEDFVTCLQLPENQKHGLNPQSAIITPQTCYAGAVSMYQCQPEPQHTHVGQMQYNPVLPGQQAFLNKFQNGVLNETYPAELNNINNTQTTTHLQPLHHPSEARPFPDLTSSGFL
# Sequence of Peroxisome proliferator-activated receptor delta (Homo sapiens) (Q03181 whole entry, looked up): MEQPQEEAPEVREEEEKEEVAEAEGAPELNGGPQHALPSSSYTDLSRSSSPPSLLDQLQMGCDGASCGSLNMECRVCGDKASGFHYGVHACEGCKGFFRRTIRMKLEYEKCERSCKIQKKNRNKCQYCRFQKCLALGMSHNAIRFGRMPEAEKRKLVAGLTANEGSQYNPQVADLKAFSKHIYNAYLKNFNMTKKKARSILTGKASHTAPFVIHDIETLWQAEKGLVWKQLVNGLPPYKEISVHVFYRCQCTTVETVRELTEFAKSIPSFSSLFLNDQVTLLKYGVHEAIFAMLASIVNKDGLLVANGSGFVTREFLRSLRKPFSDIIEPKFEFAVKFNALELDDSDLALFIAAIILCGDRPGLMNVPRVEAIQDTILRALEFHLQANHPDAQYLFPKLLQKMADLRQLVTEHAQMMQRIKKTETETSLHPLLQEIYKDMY
# Sequence of Bile acid receptor (Homo sapiens) (Q96RI1 whole entry, looked up): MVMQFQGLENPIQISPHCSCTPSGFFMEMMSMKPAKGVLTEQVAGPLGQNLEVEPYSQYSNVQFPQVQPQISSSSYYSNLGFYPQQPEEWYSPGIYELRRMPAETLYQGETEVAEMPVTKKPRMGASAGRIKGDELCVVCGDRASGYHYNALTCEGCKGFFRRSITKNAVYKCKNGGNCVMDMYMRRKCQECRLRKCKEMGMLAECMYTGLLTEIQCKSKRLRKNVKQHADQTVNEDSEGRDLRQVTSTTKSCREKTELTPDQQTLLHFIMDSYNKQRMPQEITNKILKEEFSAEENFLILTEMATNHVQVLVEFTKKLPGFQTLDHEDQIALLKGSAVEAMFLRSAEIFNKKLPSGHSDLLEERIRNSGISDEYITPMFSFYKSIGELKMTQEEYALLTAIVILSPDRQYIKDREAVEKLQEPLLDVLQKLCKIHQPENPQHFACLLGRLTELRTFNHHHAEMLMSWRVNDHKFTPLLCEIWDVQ
# Sequence of Vitamin D3 receptor (Homo sapiens) (P11473 whole entry, looked up): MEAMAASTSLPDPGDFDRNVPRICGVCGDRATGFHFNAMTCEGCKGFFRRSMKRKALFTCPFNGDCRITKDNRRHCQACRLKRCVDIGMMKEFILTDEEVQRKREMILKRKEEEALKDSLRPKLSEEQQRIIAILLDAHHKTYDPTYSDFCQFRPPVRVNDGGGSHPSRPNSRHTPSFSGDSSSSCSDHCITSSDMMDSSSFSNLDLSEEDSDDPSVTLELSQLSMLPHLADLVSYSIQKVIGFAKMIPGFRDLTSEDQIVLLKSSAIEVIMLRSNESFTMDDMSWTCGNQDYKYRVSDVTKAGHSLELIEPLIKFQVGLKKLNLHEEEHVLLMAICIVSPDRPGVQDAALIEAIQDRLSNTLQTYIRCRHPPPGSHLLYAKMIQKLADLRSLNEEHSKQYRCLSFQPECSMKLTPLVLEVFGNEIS
# Sequence of Peroxisome proliferator-activated receptor gamma (Homo sapiens) (P37231 whole entry, looked up): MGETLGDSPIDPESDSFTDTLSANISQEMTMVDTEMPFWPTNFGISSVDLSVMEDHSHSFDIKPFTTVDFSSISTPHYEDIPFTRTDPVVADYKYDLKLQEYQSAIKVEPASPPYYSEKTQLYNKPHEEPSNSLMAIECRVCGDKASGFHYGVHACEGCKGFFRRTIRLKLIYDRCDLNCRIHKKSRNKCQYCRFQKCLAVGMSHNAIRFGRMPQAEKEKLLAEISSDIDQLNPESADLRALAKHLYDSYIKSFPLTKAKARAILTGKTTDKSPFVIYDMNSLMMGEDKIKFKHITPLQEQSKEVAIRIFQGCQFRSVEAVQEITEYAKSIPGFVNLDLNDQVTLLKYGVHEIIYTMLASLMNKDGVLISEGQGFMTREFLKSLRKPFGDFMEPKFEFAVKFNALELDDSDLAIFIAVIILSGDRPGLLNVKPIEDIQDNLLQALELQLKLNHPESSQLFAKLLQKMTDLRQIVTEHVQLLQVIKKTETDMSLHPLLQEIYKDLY
Structure (SMILES),Potency [1],Potency [2],Potency [3],Potency [4],Potency [5],outcome [6],Potency [7],outcome [8],outcome [9],outcome [10],outcome [11],outcome [12],outcome [13],outcome [14],outcome [15],outcome [16],outcome [17],outcome [18],outcome [19],outcome [20]
CCCCc1ccc2c(n1)[C@@H](c1ccc(OC)cc1C[C@H](C)C(=O)O)[C@H](C(=O)O)[C@H]2c1ccc2c(c1)OCO2,inactive,inactive,inactive,inactive,inactive,inactive,inactive,inactive,inactive,inactive,inactive,inactive,inactive,inactive,inactive,inactive,–,–,–,–
CCCCOCCOC(=O)CCCCCCCCC(=O)OCCOCCCC,inactive,inactive,inactive,inactive,inactive,inactive,inactive,inactive,–,–,inactive,inactive,–,inactive,–,–,inactive,inactive,–,–
CC(=O)C1CCCCC1=O (centres undefined),inactive,inactive,inactive,inactive,inactive,inactive,inactive,inactive,inactive,inactive,inactive,inactive,inactive,inactive,inactive,–,inactive,inactive,inactive,inactive
CCC(C)(CCCC(C)C)OC(C)=O (centres undefined),inactive,inactive,inactive,inactive,inactive,inactive,inactive,inactive,inactive,–,inactive,inactive,inactive,inactive,inactive,–,inactive,inactive,–,–
COC(=O)Nc1ccc(Cl)c(Cl)c1,inactive,60.8 µM (active),inactive,inactive,inactive,inactive,inactive,inactive,inactive,–,inactive,inactive,inactive,inactive,inactive,–,inactive,inactive,–,inactive
N[C@H](C(=O)O)[C@@H](O)c1ccc(O)c(O)c1,inactive,inactive,inactive,inactive,inactive,inactive,–,inactive,inactive,inactive,inactive,inactive,inactive,inactive,inactive,inactive,inactive,–,–,–
COc1ccccc1OCC1CNC(=O)O1 (centres undefined),inactive,inactive,inactive,inactive,–,inactive,inactive,inactive,inactive,inactive,inactive,inactive,–,inactive,inactive,inactive,inactive,inactive,–,–
CO/N=C(\C(=O)N[C@@H]1C(=O)N2C(C(=O)O)=C(CSc3nc(=O)c(O)nn3C)CS[C@H]12)c1csc(N)n1,inactive,inactive,inactive,inactive,inactive,inactive,inactive,inactive,–,–,inactive,–,inactive,inactive,inactive,inactive,inactive,inactive,inactive,–
O=CN(CCO)CCO,inactive,inactive,inactive,inactive,inactive,inactive,–,inactive,inactive,inactive,inactive,–,–,inactive,inactive,inactive,inactive,inactive,inactive,–
FB(F)F,inactive,inactive,inactive,inactive,–,inactive,inactive,inactive,inactive,–,inactive,inactive,inactive,inactive,inactive,inactive,inactive,–,inactive,–
[Ca+2],inactive,inactive,inactive,inactive,inactive,inactive,–,inactive,inactive,inactive,inactive,inactive,–,inactive,inactive,inactive,inactive,inactive,–,–
CC(=O)c1ccc2ccccc2c1,inactive,inactive,inactive,inactive,inactive,inactive,–,inactive,inactive,inactive,inactive,inactive,inactive,inactive,inactive,inactive,inactive,inactive,inactive,inactive
CCN(CC#N)c1cccc(C)c1,inactive,inactive,inactive,inactive,–,inactive,inactive,inactive,inactive,inactive,inactive,inactive,–,inactive,inactive,inactive,inactive,inactive,inactive,–
CC(CC=O)CC(C)(C)C (centres undefined),inactive,inactive,inactive,inactive,inactive,inactive,–,inactive,inactive,inactive,inactive,inactive,inactive,inactive,inactive,inactive,inactive,inactive,inactive,–
CN(C)C(=O)Oc1cccc([N+](C)(C)C)c1,inactive,inactive,inactive,inactive,–,inactive,inactive,inactive,inactive,inactive,inactive,inactive,inactive,inactive,inactive,inactive,inactive,inactive,–,–
CC(C)(C)c1ccc(-c2ccc(C(C)(C)C)cc2)cc1,inactive,inactive,inactive,inactive,–,inactive,inactive,inactive,inactive,–,inactive,inactive,inactive,inactive,–,–,inactive,inactive,inactive,inactive
